Screening data (PubChem)
This is a sample that favours compounds with a hit; in the whole collection about 19% have one here.
TDP1 cell CPT – DT40-hTDP1 cell growth loss with CPT; chicken DT40 Tdp1-/-;hTDP1 cells + 20 nM CPT, ATP luminescence, 48 h; Potency, µM (highest dose often 46.2 µM), inactives show top-dose activity change, negative = growth inhibition, usual class: inhibitors; actives 12% (n = 420,000); AID 686979; further: nearly all actives have a fitted effect of over 55% in size
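Chicken DT40 Tdp1-/- cells complemented with human TDP1, 400 cells/well, exposed to compounds plus 20 nM camptothecin for at least 48 h at 37 C; viability read as ATP content by CellTiter-Glo luminescence.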
DT40 TDP1 no CPT – qHTS for Inhibitors of human tyrosyl-DNA phosphodiesterase 1 (TDP1): qHTS in cells in absence of CPT | AID 686978, 2013 | DT40 Tdp1-/- hTDP1 cells, no CPT, ATP luminescence, 48 h | Potency, µM (highest dose often 46.2 µM), for the others: at the top dose activity change, negative = growth inhibition, hits mostly inhibitors | actives 15% (n = 420,000); further: nearly all actives have a fitted effect of over 55% in size
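Growth kinetics read by CellTiter-Glo luminescence after ≥48 hr at 37 °C. Cells: DT40 Tdp1-/- stably carrying human TDP1, 400 per well, compound exposure in the absence of CPT (DMSO vehicle).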
HT1080 IDH1KD tx – toxicity to HT-1080 IDH1 knockdown cells (counter line); actives 2% (n = 360,000); HT-1080 IDH1 knockdown viability, ATP luminescence, 48 h; Potency, µM (highest dose often 46.1 µM), without a hit: at the highest dose activity, negative = toxicity, most hits filed as cytotoxic;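 further: 0% = DMSO wells and -100% = cell-free medium wells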
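Using the IDH1-knockdown HT-1080 line run in the same batch and compound series as the NT line, viability after 48 h at 37 °C was determined by CellTiter-Glo luminescence and expressed as % activity.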
KB-V1 MDR tox – kills drug-selected multidrug resistant KB-V1 cells. KB-V1 MDR cells viability, CellTiter-Glo, 72 h. Potency, µM (series often up to 46.1 µM), actives largely listed as cytotoxic. actives 3.4% (n = 400,000). AID 1347076; further: nearly all actives have a fitted effect of over 60% in size
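KB-V1 cells (P-gp-expressing MDR subline of KB-3-1) in phenol-red-free DMEM with 10% FBS were exposed to library compounds over a concentration series for 72 h at 37 degrees C. Viability read by CellTiter-Glo luminescence; concentration-effect curves fitted after normalization.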
HT1080NT lethal – kills 2HG-producing HT-1080-NT fibrosarcoma cells; HT-1080-NT fibrosarcoma viability, CellTiter-Glo ATP luminescence, 48 h; actives 1.6% (n = 360,000); Potency, µM (series often up to 46.1 µM), for the others: at the highest dose activity, negative = less viability, most hits filed as cytotoxic;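 further: NT is the 2HG producing partner of a matched IDH1 knockdown line; 0% = DMSO-treated cells and -100% = media-only wells without cells; nearly all actives have a fitted effect of over 55% in size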
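Viability of the 2HG-overproducing fibrosarcoma line after 48 hours of compound exposure at 37 degrees C was determined by luminescence with CellTiter-Glo, and concentration-effect curves were then fitted and categorized.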
KB-3-1 cytotox – kills parental KB-3-1 adenocarcinoma cells | AID 1347075 | Potency, µM (series often up to 46.1 µM), actives largely listed as cytotoxic | KB-3-1 viability, CellTiter-Glo ATP luminescence, 72 h | actives 1.4% (n = 400,000); further: nearly all actives have a fitted effect of over 60% in size
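Using CellTiter-Glo luminescence, growth of non-resistant KB-3-1 adenocarcinoma cells is assessed 72 h after pin-tool compound addition at 37 °C. Normalized responses across the concentration series yield fitted curves.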
* hit, by the source's call. The call rests on the fitted dose curve; in most records, active means well fitted curve in the direction sought with a large enough effect; inconclusive means small, poorly fitted or top-dose-only effect, or another doubt; inactive means no such curve, though single readings can be large; an effect the other way counts as inactive or inconclusive. Unless noted, on the % scale 0 is the no-effect control and ±100 the full control effect; potency means the concentration at half of the fitted maximal effect.

How did O=Cc1cc2ccccc2nc1SCc1ccc(Cl)cc1 do in these assays?
TDP1 cell CPT: 1µM*; DT40 TDP1 no CPT: 1µM*; HT1080 IDH1KD tx: 7.3µM*; KB-V1 MDR tox: inconclusive; HT1080NT lethal: 5.2µM*; KB-3-1 cytotox: 6.5µM*

How did Cc1ccc(CN=c2c([N+](=O)[O-])nn(-c3ccc(Cl)cc3)n2O)cc1 do in these assays?
TDP1 cell CPT: inconclusive; DT40 TDP1 no CPT: inconclusive; HT1080 IDH1KD tx: 5%; KB-V1 MDR tox: inconclusive; HT1080NT lethal: 2%; KB-3-1 cytotox: inactive

How did COc1ccc(OCC(=O)Nc2cc(-c3nn(C)c(=O)c4ccccc34)ccc2OC)cc1 do in these assays?
TDP1 cell CPT: 16µM*; DT40 TDP1 no CPT: 16µM*; HT1080 IDH1KD tx: -19%; KB-V1 MDR tox: inconclusive; HT1080NT lethal: -13%; KB-3-1 cytotox: inactive

How did Cc1cccc(/C=N\Nc2cn[nH]c(=O)c2Cl)c1 do in these assays?
TDP1 cell CPT: inconclusive; DT40 TDP1 no CPT: -18%; HT1080 IDH1KD tx: inconclusive; KB-V1 MDR tox: 4.1µM*; HT1080NT lethal: -10%; KB-3-1 cytotox: inactive

Results for Cc1ccc(-c2c3c(=O)n(C)c(=O)n(C)c3c3c(-c4cccc(C)c4)nc4ccccc4n23)cc1 ?
TDP1 cell CPT: inconclusive; DT40 TDP1 no CPT: inconclusive; KB-V1 MDR tox: inactive; KB-3-1 cytotox: inactive

What do the screens show for `O=C(NCc1ccccc1)C1Cc2c(-c3cccc(F)c3)ccnc2O1` (configuration not stated)?
TDP1 cell CPT: 0.92µM*; DT40 TDP1 no CPT: 0.92µM*; HT1080 IDH1KD tx: 1.2µM*; KB-V1 MDR tox: 1.5µM*; HT1080NT lethal: inconclusive; KB-3-1 cytotox: 4.6µM*

Results for CCOc1ccccc1NC(=O)CCNC(=O)N1CC(=O)Nc2ccccc21 ?
TDP1 cell CPT: -7%; DT40 TDP1 no CPT: -9%; HT1080 IDH1KD tx: 4%; KB-V1 MDR tox: inactive; HT1080NT lethal: 8%; KB-3-1 cytotox: inactive

What do the screens show for `Cc1cc2oc(=O)cc(CN3CCOCC3)c2c(C)c1Cl`?
TDP1 cell CPT: -8%; DT40 TDP1 no CPT: 0%; HT1080 IDH1KD tx: 0%; KB-V1 MDR tox: inactive; HT1080NT lethal: -4%; KB-3-1 cytotox: inactive

How did Cc1ccc(Nc2nc3ccccc3c3nncn23)c(Cl)c1 do in these assays?
TDP1 cell CPT: -24%; DT40 TDP1 no CPT: -25%; KB-V1 MDR tox: inactive; KB-3-1 cytotox: inactive

How did COc1ccc2nc(SCC(=O)Nc3ccccc3)[nH]c2c1 do in these assays?
TDP1 cell CPT: inconclusive; DT40 TDP1 no CPT: -13%; HT1080 IDH1KD tx: 13%; KB-V1 MDR tox: inactive; HT1080NT lethal: 8%; KB-3-1 cytotox: inactive

What do the screens show for `O=C(Nc1cc(OC(=O)C(F)(F)F)c2nonc2c1OC(=O)C(F)(F)F)C(F)(F)F`?
TDP1 cell CPT: 10µM*; DT40 TDP1 no CPT: 11µM*; KB-V1 MDR tox: inactive; KB-3-1 cytotox: inconclusive

Results for COc1ccc(N2CCN(C(=O)c3ccc(CS(=O)(=O)c4ccccc4C)o3)CC2)cc1 ?
TDP1 cell CPT: inconclusive; DT40 TDP1 no CPT: inconclusive; HT1080 IDH1KD tx: inconclusive; KB-V1 MDR tox: inconclusive; HT1080NT lethal: -23%; KB-3-1 cytotox: inactive

How did Cc1c(NC(=O)Cc2ccc(Cl)cc2)cccc1-c1nc2cccnc2s1 do in these assays?
TDP1 cell CPT: inconclusive; DT40 TDP1 no CPT: 16µM*; KB-V1 MDR tox: inactive; KB-3-1 cytotox: inactive

Results for CN1CCN(C(=O)/C=C/c2cn(-c3ccccc3)nc2-c2ccc3c(c2)OCCO3)CC1 ?
TDP1 cell CPT: -2%; DT40 TDP1 no CPT: -21%; HT1080 IDH1KD tx: 23µM*; KB-V1 MDR tox: inactive; HT1080NT lethal: 23µM*; KB-3-1 cytotox: inactive

How did Cc1ccc(NC(=O)Cc2ccc(-n3c(C)nc4cccnc43)cc2)c(Cl)c1 do in these assays?
TDP1 cell CPT: 5.2µM*; DT40 TDP1 no CPT: 4.1µM*; KB-V1 MDR tox: 5.8µM*; KB-3-1 cytotox: 18µM*

What do the screens show for `CC(OC(=O)c1ccncc1)C(=O)NC1CCCC1` (configuration not stated)?
TDP1 cell CPT: 11%; DT40 TDP1 no CPT: 18%; HT1080 IDH1KD tx: 9%; KB-V1 MDR tox: inactive; HT1080NT lethal: -3%; KB-3-1 cytotox: inactive

Results for Cc1ccc(NC(=O)c2cccc(S(=O)(=O)N3CCN(c4ccc(F)cc4)CC3)c2)nc1 ?
TDP1 cell CPT: 15µM*; DT40 TDP1 no CPT: inconclusive; HT1080 IDH1KD tx: inconclusive; KB-V1 MDR tox: inconclusive; HT1080NT lethal: inconclusive; KB-3-1 cytotox: 16µM*

What do the screens show for `O=C(/C=C/c1c(F)cccc1Cl)N1CCc2ccccc2C1`?
TDP1 cell CPT: inconclusive; DT40 TDP1 no CPT: inconclusive; HT1080 IDH1KD tx: -9%; KB-V1 MDR tox: inactive; HT1080NT lethal: -8%; KB-3-1 cytotox: inactive

How did Cc1ccnc(NC(=O)C2CC(=O)N(Cc3ccccc3)C2)c1 (configuration not stated) do in these assays?
TDP1 cell CPT: 0%; DT40 TDP1 no CPT: -6%; HT1080 IDH1KD tx: 15%; KB-V1 MDR tox: inactive; HT1080NT lethal: 11%; KB-3-1 cytotox: inconclusive

How did COc1ccc(N2CCN(C(c3ccccc3)c3sc4nc(C)nn4c3O)CC2)cc1 (configuration not stated) do in these assays?
TDP1 cell CPT: inconclusive; DT40 TDP1 no CPT: inconclusive; HT1080 IDH1KD tx: -3%; KB-V1 MDR tox: inactive; HT1080NT lethal: 0%; KB-3-1 cytotox: inactive

What do the screens show for `Cc1ccc(N(CCCCN2C(=O)c3ccccc3C2=O)C(=O)c2cccc([N+](=O)[O-])c2)cc1`?
TDP1 cell CPT: inconclusive; DT40 TDP1 no CPT: 16µM*; HT1080 IDH1KD tx: -19%; KB-V1 MDR tox: 18µM*; HT1080NT lethal: -9%; KB-3-1 cytotox: inactive

What do the screens show for `CCCC1=Nc2cc(C(=O)NCCN3CCOCC3)ccc2Sc2ccccc21`?
TDP1 cell CPT: -26%; DT40 TDP1 no CPT: 1%; HT1080 IDH1KD tx: -28%; KB-V1 MDR tox: inconclusive; HT1080NT lethal: inconclusive; KB-3-1 cytotox: inactive

How did O=C(/C=C/c1ccco1)N(Cc1ccccc1F)C1CCS(=O)(=O)C1 (configuration not stated) do in these assays?
TDP1 cell CPT: 1%; DT40 TDP1 no CPT: -2%; HT1080 IDH1KD tx: 10%; KB-V1 MDR tox: inactive; HT1080NT lethal: 7%; KB-3-1 cytotox: inactive
